Structures can show the parent of a compound that is named as a salt.
Assays:
Experiment in all cases: Euclidean distance of Cell Painting phenotypic profile (signed KS, 77 features) to DMSO centroid (dimensionless distance); 5 or 10 uM (library dependent); higher = stronger phenotypic change vs DMSO (phenoactivity)
Details in all cases: 48 h
786-O = system: 786-O
Summary of the method: (§1)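 Five cancer lines and a healthy fibroblast line received library compounds at 10 or 5 uM (library-dependent, 0.1% DMSO final) for 48 h. Stained cells were imaged confocally at 20X (9 fields/well). Harmony extracted 77 features, each scored as a signed Kolmogorov-Smirnov statistic against same-plate vehicle wells. Profiles were plate-position corrected, correlation-weighted and replicate-averaged at the top dose. Phenoactivity is the Euclidean distance from each profile to the median vehicle profile.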

A549 = system: A549
Summary of the method: as §1

DU145 = system: DU145
Summary of the method: as §1

FB = system: FB
Summary of the method: as §1

HEPG2 = system: HEPG2
Summary of the method: as §1

OVCAR4 = system: OVCAR4
Summary of the method: as §1

Question: Which Euclidean distance (786-O) does the source give for Cc1cc(C)cc(OCC2CNC(=O)O2)c1 (configuration not stated) [Metaxalone] here?
Answer: 0.96

Question: And the Euclidean distance (A549)?
Answer: 0.856

Question: And the Euclidean distance (DU145)?
Answer: 0.745

Question: And the Euclidean distance (FB)?
Answer: 0.753

Question: And the Euclidean distance (HEPG2)?
Answer: 0.417

Question: And the Euclidean distance (OVCAR4)?
Answer: 1.15

Question: How did the Euclidean distance (786-O) turn out when CCN(c1cc(-c2ccc(CN3CCOCC3)cc2)cc(C(=O)NCc2c(C)cc(C)[nH]c2=O)c1C)C1CCOCC1 [Tazemetostat (EPZ-6438)] was run?
Answer: 0.99

Question: What about the Euclidean distance (A549) of the same molecule?
Answer: 1.2

Question: And the Euclidean distance (DU145)?
Answer: 0.651

Question: What about the Euclidean distance (FB) of the same molecule?
Answer: 0.92

Question: What about the Euclidean distance (HEPG2) of the same molecule?
Answer: 0.489

Question: What about the Euclidean distance (OVCAR4) of the same molecule?
Answer: 1.16

Question: Which results are given for O=C(O)c1ccccc1OP(=O)(O)O [Fosfosal]?
Answer: Euclidean distance (786-O): 0.982; Euclidean distance (A549): 0.849; Euclidean distance (DU145): 0.86; Euclidean distance (FB): 0.671; Euclidean distance (HEPG2): 0.711; Euclidean distance (OVCAR4): 1.11

Question: Which results are given for Cn1cc(CNCC2CCN(c3ncc(C(=O)NO)cn3)CC2)c2ccccc21?
Answer: Euclidean distance (786-O): 2.78; Euclidean distance (A549): 4.19; Euclidean distance (DU145): 3.88; Euclidean distance (FB): 3.5; Euclidean distance (HEPG2): 4.44; Euclidean distance (OVCAR4): 3.65

Question: How did the Euclidean distance (786-O) turn out when N=C(N)N/N=C/c1c(Cl)cccc1Cl [Guanabenz Acetate] was run?
Answer: 1.25

Question: And the Euclidean distance (A549)?
Answer: 1.29

Question: And the Euclidean distance (DU145)?
Answer: 1.12

Question: And the Euclidean distance (FB)?
Answer: 0.609

Question: And the Euclidean distance (HEPG2)?
Answer: 0.842

Question: What about the Euclidean distance (OVCAR4) of the same molecule?
Answer: 1.77

Question: Which results are given for COC(=O)N/N=C/c1c[n+]([O-])c2ccccc2[n+]1[O-] [Carbadox]?
Answer: Euclidean distance (786-O): 0.912; Euclidean distance (A549): 0.99; Euclidean distance (DU145): 0.837; Euclidean distance (FB): 1.23; Euclidean distance (HEPG2): 1.04; Euclidean distance (OVCAR4): 1.46

Question: For Cc1noc(NS(=O)(=O)c2ccc(N)cc2)c1C [Sulfisoxazole], which Euclidean distance (786-O) is on record?
Answer: 1.32

Question: And the Euclidean distance (A549)?
Answer: 0.853

Question: What about the Euclidean distance (DU145) of the same molecule?
Answer: 1.02

Question: What about the Euclidean distance (FB) of the same molecule?
Answer: 0.984

Question: What about the Euclidean distance (HEPG2) of the same molecule?
Answer: 0.555

Question: And the Euclidean distance (OVCAR4)?
Answer: 1.26

Question: Clc1ccccc1CN1CCc2sccc2C1 [Ticlopidine HCl] was tested. Which Euclidean distance (786-O) did it give?
Answer: 1.29

Question: And the Euclidean distance (A549)?
Answer: 1.12

Question: And the Euclidean distance (DU145)?
Answer: 1.3

Question: What about the Euclidean distance (FB) of the same molecule?
Answer: 1.59

Question: What about the Euclidean distance (HEPG2) of the same molecule?
Answer: 0.746

Question: What about the Euclidean distance (OVCAR4) of the same molecule?
Answer: 1.56

Question: Which results are given for CN(C)CCn1nnnc1SCC1=C(C(=O)O)N2C(=O)[C@@H](NC(=O)Cc3csc(N)n3)[C@H]2SC1 [Cefotiam hydrochloride]?
Answer: Euclidean distance (786-O): 1.2; Euclidean distance (A549): 1.06; Euclidean distance (DU145): 0.774; Euclidean distance (FB): 0.93; Euclidean distance (HEPG2): 0.739; Euclidean distance (OVCAR4): 0.935

Question: OCc1c[nH]c2ccccc12 [Indole-3-carbinol] was tested. Which Euclidean distance (786-O) did it give?
Answer: 1.05

Question: And the Euclidean distance (A549)?
Answer: 1.17

Question: And the Euclidean distance (DU145)?
Answer: 0.838

Question: What about the Euclidean distance (FB) of the same molecule?
Answer: 0.767

Question: What about the Euclidean distance (HEPG2) of the same molecule?
Answer: 0.598

Question: What about the Euclidean distance (OVCAR4) of the same molecule?
Answer: 1.05

Question: O=C1C(CC[S+]([O-])c2ccccc2)C(=O)N(c2ccccc2)N1c1ccccc1 (racemic) [(+/-)-Sulfinpyrazone] was tested. Which Euclidean distance (786-O) did it give?
Answer: 1.01

Question: And the Euclidean distance (A549)?
Answer: 1.79

Question: And the Euclidean distance (DU145)?
Answer: 1.38

Question: What about the Euclidean distance (FB) of the same molecule?
Answer: 1.22

Question: And the Euclidean distance (HEPG2)?
Answer: 0.755

Question: And the Euclidean distance (OVCAR4)?
Answer: 0.993

Question: Which results are given for CO[C@@]1(NC(=O)Cc2cccs2)C(=O)N2C(C(=O)O)=C(COC(N)=O)CS[C@@H]21 [Cefoxitin sodium]?
Answer: Euclidean distance (786-O): 1.26; Euclidean distance (A549): 0.874; Euclidean distance (DU145): 1.51; Euclidean distance (FB): 1.02; Euclidean distance (HEPG2): 0.857; Euclidean distance (OVCAR4): 0.983

Question: How did the Euclidean distance (786-O) turn out when CC1(C)CCC2=C(O1)c1ccccc1C(=O)C2=O [Beta-Lapachone] was run?
Answer: 3.88

Question: And the Euclidean distance (A549)?
Answer: 5.17

Question: And the Euclidean distance (DU145)?
Answer: 7.8

Question: And the Euclidean distance (FB)?
Answer: 4.08

Question: And the Euclidean distance (HEPG2)?
Answer: 4.33

Question: And the Euclidean distance (OVCAR4)?
Answer: 5.57

Question: For C[N+](C)(C)CCO.O=C([O-])C(O)C(O)C(=O)O (configuration not stated) [Choline bitartrate], which Euclidean distance (786-O) is on record?
Answer: 1.35

Question: What about the Euclidean distance (A549) of the same molecule?
Answer: 1.24

Question: And the Euclidean distance (DU145)?
Answer: 0.973

Question: What about the Euclidean distance (FB) of the same molecule?
Answer: 1.15

Question: And the Euclidean distance (HEPG2)?
Answer: 0.96

Question: And the Euclidean distance (OVCAR4)?
Answer: 1.37

Question: Which results are given for Cc1ccc([N+](=O)[O-])cc1S(=O)(=O)N(C)/N=C/c1cnc2ccc(Br)cn12?
Answer: Euclidean distance (786-O): 3.41; Euclidean distance (A549): 4.67; Euclidean distance (DU145): 2.87; Euclidean distance (FB): 2.69; Euclidean distance (HEPG2): 2.06; Euclidean distance (OVCAR4): 4.4

Question: What does the source list for CCCCNC(=O)NS(=O)(=O)c1ccc(C)cc1 [Tolbutamide]?
Answer: Euclidean distance (786-O): 1.41; Euclidean distance (A549): 0.625; Euclidean distance (DU145): 0.836; Euclidean distance (FB): 0.823; Euclidean distance (HEPG2): 0.337; Euclidean distance (OVCAR4): 0.856

Question: CCCNS(=O)(=O)Nc1ncnc(OCCOc2ncc(Br)cn2)c1-c1ccc(Br)cc1 [Macitentan] was tested. Which Euclidean distance (786-O) did it give?
Answer: 1.36

Question: And the Euclidean distance (A549)?
Answer: 0.708

Question: And the Euclidean distance (DU145)?
Answer: 0.918

Question: And the Euclidean distance (FB)?
Answer: 0.878

Question: What about the Euclidean distance (HEPG2) of the same molecule?
Answer: 0.806

Question: And the Euclidean distance (OVCAR4)?
Answer: 0.809

Question: CNC[C@H](O)[C@@H](O)[C@H](O)[C@H](O)CO [Meglumine] was tested. Which Euclidean distance (786-O) did it give?
Answer: 1.78

Question: And the Euclidean distance (A549)?
Answer: 1.75

Question: And the Euclidean distance (DU145)?
Answer: 2.13

Question: What about the Euclidean distance (FB) of the same molecule?
Answer: 1.59

Question: And the Euclidean distance (HEPG2)?
Answer: 0.652

Question: And the Euclidean distance (OVCAR4)?
Answer: 1.67

Question: Which results are given for Oc1ccc(OCc2ccccc2)cc1 [Monobenzone]?
Answer: Euclidean distance (786-O): 2.36; Euclidean distance (A549): 2.32; Euclidean distance (DU145): 2.56; Euclidean distance (FB): 1.45; Euclidean distance (HEPG2): 0.99; Euclidean distance (OVCAR4): 2.11

Question: Which results are given for O=C(O)c1ccc2c(c1)nc(Nc1cccc(Cl)c1)c1ccncc12 [CX-4945 (Silmitasertib)]?
Answer: Euclidean distance (786-O): 1.47; Euclidean distance (A549): 1.44; Euclidean distance (DU145): 2.54; Euclidean distance (FB): 1.55; Euclidean distance (HEPG2): 1.4; Euclidean distance (OVCAR4): 1.25

Question: With O=C(NOCC1CC1)c1ccc(F)c(F)c1Nc1ccc(I)cc1Cl as the molecule, how does the Euclidean distance (786-O) read?
Answer: 2.48

Question: And the Euclidean distance (A549)?
Answer: 3.7

Question: And the Euclidean distance (DU145)?
Answer: 2.78

Question: What about the Euclidean distance (FB) of the same molecule?
Answer: 2.12

Question: What about the Euclidean distance (HEPG2) of the same molecule?
Answer: 2.22

Question: What about the Euclidean distance (OVCAR4) of the same molecule?
Answer: 2.06

Question: With CC(C)c1nc(CN(C)C(=O)N[C@H](C(=O)N[C@@H](Cc2ccccc2)C[C@H](O)[C@H](Cc2ccccc2)NC(=O)OCc2cncs2)C(C)C)cs1 [Ritonavir] as the molecule, how does the Euclidean distance (786-O) read?
Answer: 1.49

Question: What about the Euclidean distance (A549) of the same molecule?
Answer: 1.26

Question: And the Euclidean distance (DU145)?
Answer: 1.08

Question: And the Euclidean distance (FB)?
Answer: 1.35

Question: What about the Euclidean distance (HEPG2) of the same molecule?
Answer: 1.58

Question: What about the Euclidean distance (OVCAR4) of the same molecule?
Answer: 1.77

Reference: the supplement of paper PMC10127200
